# Results from PubChem BioAssay (NCI).
# The panel holds about 83,000 compounds, 20% with a hit somewhere; the sample as a whole holds those more often.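 In brief: 96-well plates, 48 h treatment, single concentration, percent growth endpoint.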 Unmarked numbers belong to inactive results. Calls of active or inactive are those of the source. The calls were made as follows: active = growth percent below 10; inactive = the rest.
# Assays:
# Experiment in all cases: NCI-60 one-dose screen, 48 h (100 = growth as untreated, 0 = no growth, -100 = all killed)
# Settings in all cases: 10 µM unless noted
# SR leukemia = system: SR leukemia
# OVCAR-8 ovarian = system: OVCAR-8 ovarian
# OVCAR-5 ovarian = system: OVCAR-5 ovarian
# OVCAR-4 ovarian = system: OVCAR-4 ovarian
# SK-OV-3 ovarian = system: SK-OV-3 ovarian
# IGROV1 ovarian = system: IGROV1 ovarian
# OVCAR-3 ovarian = system: OVCAR-3 ovarian
# HS 578T breast = system: HS 578T breast
# NCI/ADR-RES ovarian = system: NCI/ADR-RES ovarian
# RPMI-8226 leukemia = system: RPMI-8226 leukemia
Compound,growth (SR leukemia),growth (OVCAR-8 ovarian),growth (OVCAR-5 ovarian),growth (OVCAR-4 ovarian),growth (SK-OV-3 ovarian),growth (IGROV1 ovarian),growth (OVCAR-3 ovarian),growth (HS 578T breast),growth (NCI/ADR-RES ovarian),growth (RPMI-8226 leukemia)
CC(C)OC(=O)NNC(=O)c1ccncc1,104%,99.1%,98.5%,101%,106%,98%,93.4%,106%,109%,
CCC(O)(C(c1ccccc1)c1ccccn1)C(c1ccccc1)c1ccccn1 (stereo not drawn),83.8%,106%,96.4%,107%,94.8%,101%,102%,131%,109%,
C=C(C=O)[C@@H]1CC=C(C=O)CC1,-6.52% (active),,-54.5% (active),10.5%,0.713% (active),,-19.7% (active),6.33% (active),3.97% (active),-36.6% (active)
CCC(=O)OC1=C(C)SC2=NC(c3ccc(Cl)c(Cl)c3)=CC(c3cc(OC)c(OC)c(OC)c3)N21 (stereo not drawn),103%,,102%,98.1%,105%,106%,108%,101%,105%,95.8%
CCOC(=O)c1sc2ccc(NCc3nc[nH]c3C)cc2c1NC(=O)c1cc(OC)c(OC)c(OC)c1,10.4%,,96.7%,74%,98.1%,89.5%,94%,99.2%,91.7%,80.1%
O=C(CC1Sc2ccccc2NC1=O)NNc1ccc(F)cc1 (stereo not drawn),83.5%,,76.3%,72%,92.5%,70.3%,84.8%,82.4%,44.1%,78.7%
O=C1Nc2ccccc2SC1C1SC(=S)N(Cc2ccccc2)C1=O (stereo not drawn),-12.1% (active),,,59.8%,118%,96.5%,-5.62% (active),27%,104%,-21.7% (active)
O=C(O)CC1Sc2ccccc2NC1=O (stereo not drawn),61.1%,,,128%,106%,93.6%,110%,133%,88.2%,96%
CC(C)(C)OC(=O)N1Cc2cc3ccccc3nc2C1CO (stereo not drawn),137%,92.2%,110%,96%,119%,92.7%,101%,102%,106%,
C=C1C(=O)O[C@H]2[C@H]1CC/C(COC(=O)/C=C\C(=O)NCc1ccc(Cn3c(=O)sn(CCCI)c3=O)cc1)=C\CC[C@@]1(C)O[C@@H]21,-48% (active),-1.28% (active),-83.9% (active),-89.4% (active),42.9%,-98.3% (active),-93% (active),-40.2% (active),1.52% (active),
CCN(CC)CCOc1ccc(/C(=C(\C)c2ccc(F)c(OC)c2)c2ccc(Cl)cc2)cc1,-22.2% (active),17.4%,40.9%,26.6%,54%,29.7%,16.6%,16%,39.8%,
Nc1ccc(-c2cc3c(Nc4ccc(OCc5cccc(F)c5)c(Cl)c4)ncnc3s2)cc1,14.5%,63.1%,77.9%,54.8%,-2.32% (active),,46.6%,77%,50.4%,
N#Cc1cnn2c(-c3ccc(Cl)cc3)nc(NCCc3ccccc3)nc12,83.5%,88.8%,101%,85.7%,74.5%,,99.2%,99.6%,90.1%,
O=[N+]([O-])c1ccc(-c2cc3c(Nc4ccc(OCc5cccc(Cl)c5)c(Cl)c4)ncnc3s2)cc1,48.9%,53.4%,88.2%,41.1%,58.5%,76.8%,26.7%,82.1%,68.1%,
O=C1c2cccc3c(-c4ccc(-c5nc6c7ccccc7c7ccccc7c6[nH]5)cc4)ccc(c23)C(=O)N1CCN1CCNCC1,5.99% (active),20.2%,108%,-23.2% (active),102%,72.4%,91.5%,108%,57.8%,
N#Cc1cnn2c(-c3ccc(Cl)cc3)nc(NC3CC3)nc12,86.1%,102%,93.9%,87.2%,107%,89.4%,101%,101%,98.8%,
COc1ccc(OC)c(C(=O)Nc2cccc(-c3cc(=O)c4ccccc4o3)c2)c1,80%,63.3%,95.4%,73.3%,52.6%,104%,110%,68.3%,80.2%,
CN(C)CCn1cc(-c2ccc3c(Nc4ccc(CC(=O)Nc5cccc(F)c5)cc4)ncnc3c2)cn1,-20% [30 µM] (active),-29.2% [30 µM] (active),-91.8% [30 µM] (active),-76.5% [30 µM] (active),-26.4% [30 µM] (active),-65.3% [30 µM] (active),-78% [30 µM] (active),-48.7% [30 µM] (active),52.4% [30 µM],
COc1ccc(Cn2cnc3cc(C(=O)Nc4cccc5ccccc45)ccc32)c(OC)c1,-17% [30 µM] (active),14.7% [30 µM],16.3% [30 µM],44.4% [30 µM],31% [30 µM],,-17.8% [30 µM] (active),29.8% [30 µM],3.4% [30 µM] (active),
COc1ccc(/C(C)=C(\c2ccc(Cl)cc2)c2ccc(OCCCN(C)C)cc2)cc1F,-19.7% (active),71.5%,72.6%,54.1%,81.9%,48.5%,63.5%,56.3%,77.1%,
COc1cccc(/C=C2\COc3ccc(O)cc3C2=O)c1OC,5.49% (active),69%,89.7%,92.5%,92.9%,67.5%,41.2%,73%,63.2%,
CCOC(=O)C1=C(C)NC(SCc2nnc(-c3ccc(Cl)cc3)o2)=NC1c1ccc(Cl)cc1Cl (stereo not drawn),37.9%,54.2%,89%,52.7%,90.3%,43.9%,62.8%,67.1%,54.6%,
COc1ccc(-n2sc(=O)n(Cc3ccc(COC(=O)C(C)c4ccc(CC(C)C)cc4)cc3)c2=O)cc1 (stereo not drawn),-27.4% (active),50.1%,63.6%,18.3%,96.1%,42.5%,-67.3% (active),77.8%,76.7%,
O=C(O)c1ccc(CO)o1,100%,95.5%,108%,98.3%,116%,,112%,106%,116%,
COc1ccc(OC)c(/C=C2\COc3ccc(O)c(O)c3C2=O)c1,7.03% (active),24.7%,31.9%,27.4%,45.2%,5.82% (active),,22%,14.1%,
Cn1cc(-c2ccc3ncc(-c4ccc(CC(=O)Nc5cc(C(C)(C)C)nn5C)cc4)cc3c2)cn1,11.6% [30 µM],3.22% [30 µM] (active),46.2% [30 µM],-21.8% [30 µM] (active),12.6% [30 µM],7.76% [30 µM] (active),,27.8% [30 µM],-8.5% [30 µM] (active),
COc1ccc(/C(C)=C(\c2ccc(Cl)cc2)c2ccc(OCCN3CCCC3)cc2)cc1F,-22.6% (active),48.7%,46.6%,32.3%,58.6%,38.1%,35.2%,30%,51.6%,
NC(=Nc1ccc(N)cc1)C(N)=Nc1ccc(N)cc1,134%,85.3%,105%,101%,126%,84.7%,94.1%,114%,99.6%,
